Data: PubChem BioAssay AID504727 (Broad Institute, 2011)
Unmarked numbers belong to inactive results. Activity calls are given as the source filed them.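 The calls were made as follows: active = fitted half-maximal concentration AC50 at or below ten times the highest valid tested dose, with signal falling as DNA is displaced (actives reach about 34 µM in these data); inconclusive = flat fit at moderate signal loss, or poor fit quality; inactive = the rest, including signal rising instead of falling.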

Assay: DNA intercalators displacing acridine orange, dose response, artefact control for KSHV LANA DNA-binding inhibitor project, biochemical, fluorescence polarization, cherry-picked samples, set 2 (AID 504727);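 as to activity change, negative = DNA displacement: 0% = median of neutral control wells and -100% = mitoxantrone positive control wells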
Details: AC50: Acridine orange-DNA displacement; series mostly up to 35 µM; activity change, negative = DNA displacement: at the top concentration

Row | Structure (SMILES) | activity change, negative = DNA displacement [%] | AC50
1 | CC(=O)Nc1ccc(S(=O)(=O)Nc2nc3ccccc3nc2Nc2ccc(C(=O)O)c(O)c2)cc1 | -0.292 | 
2 | O=C1CCCC(O)=C1N=Nc1ccc(C(=O)O)cc1 | 3.7 | 
3 | CCN(C(=O)c1cccc(S(=O)(=O)N2CCc3ccccc32)c1)C1CCS(=O)(=O)C1 (centres undefined) | 1.43 | 
4 | CCCCn1c(N)c(N(CCOC)C(=O)c2cc(C)oc2C)c(=O)[nH]c1=O | -2.07 | 
5 | CCOC(=O)c1ccc[n+](CC(=O)c2ccc(OC)cc2)c1 | -0.822 | 
6 | O=C(NCC1CCCO1)c1cccc(S(=O)(=O)N(Cc2ccccc2)c2ccccc2)c1 (centres undefined) | -1.69 | 
7 | COc1ccc(C(=O)c2ccsc2N)cc1 | 3.64 | 
8 | O=C(O)c1ccc(-n2cccc2/C=C2/NC(=O)N(c3cccc(Cl)c3)C2=O)cc1 | 27 | 
9 | Cc1[nH][nH]c(=O)c1C(c1ccc(-c2ccc(Cl)c(C(=O)O)c2)o1)c1c(C)[nH][nH]c1=O | -0.131 | 
10 | Nc1ccc2nc3c(=O)n(C4CCCCC4)c(=O)[nH]c3nc2c1 |  | 3190 nM (active)
11 | C/C(=N\NC(=O)CCc1c(C)n[nH]c1C)c1ccc([N+](=O)[O-])cc1 | 5.29 | 
12 | O=C1c2cccc3c(O)ccc(c23)C(=O)N1Cc1ccco1 |  | 1190 nM (active)
13 | CN(C)c1ccc(/C=C/C(=O)c2ccc(O)cc2)cc1[N+](=O)[O-] | -4.37 | 
14 | O=C1c2ccccc2C(Nc2ccc3c(c2)OCCO3)N1Cc1ccc2c(c1)OCO2 (centres undefined) | 3.63 | 
15 | O=C1CN=C(Nc2ccccc2Cl)N1Cc1ccc2c(c1)OCO2 | 1.88 | 
16 | COc1[nH]c(/N=C/c2ccccc2)c(C#N)c1C#N | -1.88 | 
17 | CCc1ccc(N2CC(C(=O)OCC(=O)N(CC)c3c(N)n(Cc4ccccc4)c(=O)[nH]c3=O)CC2=O)cc1 (centres undefined) | 1.35 | 
18 | Cn1nc(-c2ccccc2)c2nc3ccccc3nc21 |  | 35800 nM (active)
19 | O=c1c2cc(O)c(O)cc2oc2cc(O)c(C3OC(CO)C(O)C(O)C3O)c(O)c12 (centres undefined) | 2.47 | 
20 | CCC(=O)Oc1ccc2c(c1)O/C(=C\c1ccco1)C2=O | -9.88 | 

Row | Structure (SMILES) | activity change, negative = DNA displacement [%] | AC50
21 | Cc1ccc(C)c(N2CCN(C(=O)c3cc4ccccn4n3)CC2)c1 | -11.2 | 
22 | CCCOc1ccc(C=Nc2ccc(OC)c(S(=O)(=O)N3CCOCC3)c2)c(O)c1 | -0.786 | 
23 | Cc1cc2c(N)cccc2nn1 | -2.03 | 
24 | Cc1noc(C)c1C(=O)N1CCN(c2ccc(OCc3ccccc3)cc2)CC1 | -11.9 | 
25 | COc1ccc(NC(=O)NS(=O)(=O)c2ccc(C)cc2)cn1 | -15 | 
26 | Cc1ccccc1NC(=S)NC(C)CCc1ccccc1 (centres undefined) | 0.759 | 
27 | COc1cc(C(=S)N2CCN(c3cccc(Cl)c3)CC2)ccc1O | 2.99 | 
28 | O=C(COC(=O)c1ccc([N+](=O)[O-])o1)NCCCc1ccccc1 | 4.72 | 
29 | COc1ccc(OC)c(-c2c3cc(O)c(=O)cc-3oc3cc(O)c(O)cc23)c1 |  | 1620 nM (active)
30 | CC(C)(C)n1nnnc1C(c1cccnc1)N(Cc1ccccc1)Cc1ccco1 (centres undefined) |  | 202 nM (active)
31 | Cc1c(N)cc(S(=O)(=O)O)cc1NC(=O)c1cccc([N+](=O)[O-])c1 | 6.89 | 
32 | O=C1c2cccc3c(N4CCCCC4)ccc(c23)C(=O)N1c1cccc(O)c1 | -4.78 | 
33 | CCc1ccc[n+](-c2[nH]c(=O)sc2/C=N/NC([S-])=Nc2ccccc2)c1 |  | 14800 nM (active)
34 | CC(=O)OCCn1c2nc(=O)[nH]c(=O)c-2nc2cc(C)c(C)cc21 |  | 342 nM (active)
35 | COc1ccc(-c2cc(C(F)(F)F)n3ncc(C(=O)N4CCCCC4c4cccnc4)c3n2)cc1 (centres undefined) | 5.21 | 
36 | CCN(CCCNC(=O)Cn1cc2c(n1)CCCC2)c1cccc(C)c1 | 1.96 | 
37 | Cc1cc2nc3c(=O)[nH]c(=O)[nH]c3nc2c([N+](=O)[O-])c1N |  | 2410 nM (active)
38 | O=C1c2ccccc2C(=O)C1c1ccccn1 | -2.43 | 
39 | N#C/C(=C\c1ccc(-c2ccccc2[N+](=O)[O-])o1)C(N)=O | 2.11 | 
